# ChEMBL document CHEMBL3988442, “University of Dundee, Small-Polar-MMV Screening Library” (2021)
# The whole screen tested about 69,000 compounds, of which about 950 (1.4%) showed an effect of 50% or more. The entries come from a sample that favours strong results as a whole.
# Test system: Mycobacterium tuberculosis
# Assay: Cornell M. t heat shock assay; also: in the data most compounds retested in dose-response had high values
# Assay type: functional, organism-based
# Parameters: dose or concentration left out as unconfirmed
row,Structure (SMILES),Percent Effect [%]
1,CCCn1cc(-c2ccnc(NC3CCCc4ccccc43)n2)c(C)n1 (stereo not drawn),98
2,CCc1cc(N(C)Cc2ccno2)n2nc(C)c(C)c2n1,27.53
3,O=C(O)C(F)(F)F.O=C(O)C(F)(F)F.O=C(O)C(F)(F)F.c1ccc(N2CC3(CCN(Cc4cccnc4)C3)C2)nc1,-1.371
4,CCN1C(=O)CC[C@]12CC[C@@H](NC(=O)NCc1cccnc1)CC2.O=C(O)C(F)(F)F,4.335
5,O=C(N1CCCC1)N1CCc2onc(COc3cccnc3)c2C1.O=C(O)C(F)(F)F,-4.712
6,CC(C)c1nn(C)c(N(C)C)c1CNCc1ccccc1CO.Cl,37.79
7,Cc1nc(CN2CCC3(CCCO3)CC2)c2ccccn12,77.67
8,Cc1cnn(CCNCc2csc(-c3ccc4c(c3)OCO4)n2)c1,93.68
9,Cl.Cn1cc([C@@H]2CN(S(=O)(=O)c3ccccc3F)C[C@H]2N)c2ccncc21,-1.741
10,NC(=O)NC(=O)CCN1CCN(CC2CC2)c2ccccc21,-11.96
11,Cn1ccc(NC(=O)CN2C[C@H]3CC[C@@H]2CN(Cc2ccccn2)C3)n1,-21.74
12,CC(=O)N1CC(=O)N(c2ccccc2)CC12CCN(Cc1ccoc1)C2.O=C(O)C(F)(F)F (stereo not drawn),-0.426
13,O=C(O)C(F)(F)F.O=C(O)C(F)(F)F.OCCN1CC2(CCN(CC3CC3)CC2)c2ccccc21,-22.04
14,O=C(O)C(F)(F)F.O=C(O)C(F)(F)F.O=C(c1ccnnc1)N1CCN2C[C@H](OCc3cccnc3)C[C@H]2C1,-1.051
15,O=C(O)C(F)(F)F.c1cc(CN2CCc3c(nnn3CC3CC3)C2COCC2CC2)co1 (stereo not drawn),-36.71
16,CC(=O)N1CCC[C@@H](NCc2cccc(F)c2)[C@@H]1c1ccc(C)s1.Cl,4.639
17,Cc1cccc(CN2CC[C@@H]3[C@@H]2CCN3Cc2cccs2)n1.O=C(O)C(F)(F)F.O=C(O)C(F)(F)F,-14.73
18,Cc1ccc(OCc2occc2C(=O)N2C[C@@H]3[C@@H](CN(C)C)[C@@H]3C2)cc1,-7.572
19,Cc1ccc(CCNC(=O)c2cccnc2)o1,80.23
20,Cc1ccc(N2CCCC3(COCCN(c4ncccn4)C3)C2)nn1.O=C(O)C(F)(F)F (stereo not drawn),-5.221
21,CN1C(=O)C(c2ccccc2)CC12CCN(CCO)CC2.O=C(O)C(F)(F)F (stereo not drawn),-21.97
22,CN(Cc1ccnc2ccccc12)C1CCS(=O)(=O)C1.O=C(O)CC(O)(CC(=O)O)C(=O)O (stereo not drawn),6.818
23,O=C(C1=CCCC1)N1CCC2(CC1)CC(Oc1cccnc1)CO2.O=C(O)C(F)(F)F (stereo not drawn),-14.4
24,c1nnc(Nc2cncc(C3CCCN3CC3CC3)n2)s1 (stereo not drawn),103.4

row,Structure (SMILES),Percent Effect [%]
1,CCOC(=O)[C@]12CCCN(Cc3cccs3)C[C@H]1CN(CC(C)C)C2.O=C(O)C(F)(F)F.O=C(O)C(F)(F)F,26.18
2,CN1CCN(C(=O)c2cnsn2)c2cc(F)ccc21,57.04
3,Cn1cc(C[C@H]2[C@H](O)CCN2CC2CC2)cn1.O=C(O)C(F)(F)F,6.686
4,O=C(c1cccnc1O)N1CCC2(CCCO2)CC1,-109.6
5,CS(=O)(=O)NC[C@@H]1OC[C@H]2CN(Cc3ccccc3)CC[C@H]21.O=C(O)C(F)(F)F,25.84
6,O=S(=O)(NCCNc1ccc(-n2cccn2)nn1)c1ccccc1,101.1
7,COc1ccccc1C(N)CC(C)C (stereo not drawn),-0.8675
8,CN(C)S(=O)(=O)N1CCC[C@]2(C[C@@H](Oc3ncccc3F)CO2)C1.O=C(O)C(F)(F)F,-8.336
9,CN1CCOC(CNCc2csc(C3CCCCC3)n2)C1 (stereo not drawn),-18.06
10,O=C(CN1CCCC1c1nc2cc(F)ccc2[nH]1)NCc1ccccn1 (stereo not drawn),-20.62
11,Cc1cnn(CC(C)NCc2csc(-c3cccs3)n2)c1 (stereo not drawn),37.01
12,Cc1ccc(C(=O)N2CC(=O)N(Cc3ccco3)CC(O)C2)cc1 (stereo not drawn),34.47
13,CCc1c(C)nc(-n2nc(C3CC3)cc2NC(C)=O)[nH]c1=O,-4.817
14,CCCOc1ccccc1CN[C@@H]1CCC[C@H]1Cc1cc(C)no1.O=C(O)CC(O)(CC(=O)O)C(=O)O,-26.27
15,CN(CCc1ccccn1)Cc1nccn1Cc1ccccc1,101.1
16,COc1cccc([C@H]2CN(C(=O)c3cc(C)on3)C[C@@H]2N)c1,-0.4367
17,O=C(O)C(F)(F)F.c1cnc(N2CCCC3(CCN(CC4CCOC4)CC3)C2)nc1 (stereo not drawn),-17.62
18,O=C(O)C(F)(F)F.O=C(O)C(F)(F)F.O=C(O)C(F)(F)F.c1cnc(NC[C@H]2OC[C@@H]3CCN(Cc4nccs4)C[C@@H]32)nc1,-22.37
19,CC(C)NC(=O)Nc1ccc2c(c1)ncn2CC(=O)NCCN(C)C,-0.1313
20,O=C(NC[C@]12COC[C@H]1CN(Cc1ccncc1)C2)c1ccco1.O=C(O)C(F)(F)F.O=C(O)C(F)(F)F,-3.617
21,Clc1cncc(N2CCCC2c2nnc3n2CCCCC3)n1 (stereo not drawn),-7.126
22,Fc1ccc(CN2C[C@@H]3OCCN(CC4CCCO4)[C@@H]3C2)cc1.O=C(O)C(F)(F)F.O=C(O)C(F)(F)F (stereo partly drawn),-48.55
23,COCCN(C)C1COC2(CCN(Cc3cccc(F)c3)CC2)C1.O=C(O)C(F)(F)F.O=C(O)C(F)(F)F (stereo not drawn),-38.12
24,COCCN1C(=O)C[C@H]2[C@H]1CCN2Cc1ccccc1.O=C(O)C(F)(F)F,3.349

row,Structure (SMILES),Percent Effect [%]
1,Fc1cnc(N2CCCn3cnc(COc4cccnc4)c3C2)nc1.O=C(O)C(F)(F)F,9.371
2,Cn1cc(CN2CCCC23CCN(C(=O)c2cccs2)CC3)cn1.O=C(O)C(F)(F)F,-13.39
3,Cl.O=C(CCc1cccc(C2CCNCC2)n1)N1CCCCC1,-1.304
4,Cc1nc(COc2ccc(CNCCn3cccn3)cc2)cs1,-21.22
5,CC(C)n1cnnc1CN(C)Cc1cnc(-c2ccccn2)nc1,32.7
6,COCCN1Cc2nccn2CC(COCc2csc(C)n2)C1.O=C(O)C(F)(F)F.O=C(O)C(F)(F)F (stereo not drawn),2.482
7,CNc1cc(C2CN(Cc3csc(C)n3)CCO2)nc(C)n1 (stereo not drawn),-32.62
8,CC(C)c1nc(CSc2nnc(-c3cccs3)n2CC(N)=O)no1,87.51
9,CCN(Cc1cccnc1)CC1CCCO1 (stereo not drawn),-42.47
10,CNc1cncc(C2CCCN2Cc2ccccn2)n1 (stereo not drawn),-4.503
11,Cc1c(C2N3C[C@]4(C(C)C)CN2C[C@](C(C)C)(C3)C4=O)[nH]c(=O)[nH]c1=O (stereo partly drawn),1.038
12,O=C(O)C(F)(F)F.O=C(c1ccco1)N1CCO[C@@H]2CN(Cc3nccs3)CC[C@@H]2C1,4.898
13,CN(C)C(=O)COC1COC2(CCN(CC3CCOCC3)CC2)C1.O=C(O)C(F)(F)F (stereo not drawn),-2.67
14,Cc1nc(C(=O)NCc2ccccn2)cc(C2CCCN2)n1 (stereo not drawn),45.77
15,COc1ccc(CN2C[C@@H]3OCCN(CCN4CCCC4)[C@@H]3C2)cc1.O=C(O)C(F)(F)F.O=C(O)C(F)(F)F.O=C(O)C(F)(F)F,-18.96
16,COc1cccc(-c2nc(CNCCn3cccn3)cs2)c1,90.69
17,c1ccc(O[C@H]2C[C@@H]3CN(Cc4cnccn4)C[C@@H]3C2)cc1,-8.402
18,CCNC(c1ccc(Br)cc1)c1cccnc1 (stereo not drawn),0.8227
19,CN(C)C(=O)C1(C)CN(Cc2cn(C)c3ccc(F)cc23)CCO1 (stereo not drawn),64.53
20,Cc1nc(C)n(CC2CCCN2Cc2nc3ccccc3c(=O)[nH]2)n1 (stereo not drawn),-31.26
21,Cc1cc(C)nc(N2CCCC(c3cccc(-n4ccnc4)n3)C2)n1 (stereo not drawn),68.58
22,CCC1=N[C@@]2(CC[C@@H]3CN(Cc4cccc(Cl)c4)C[C@@H]32)C(=O)N1C.O=C(O)C(F)(F)F,32.88
23,Cc1ccc(CN(CCN(C)C)Cc2ncc[nH]2)s1,-11.95
24,Cc1ccc(CNC(c2ccc(F)cc2)c2nccn2C)o1 (stereo not drawn),74.11

row,Structure (SMILES),Percent Effect [%]
1,Fc1ccc(F)c(CN2CCC(c3cnccn3)CC2)c1,-4.596
2,Cc1noc(NC(=O)c2ccc(OC(F)(F)F)cc2)n1,102.9
3,O=C(O)C(F)(F)F.O=C(c1cc[nH]n1)N1CCc2onc(COc3cccnc3)c2C1,4.696
4,Cc1cc(N(C)Cc2noc(C)n2)n2nc(C)c(C)c2n1,0.3178
5,COc1ccccc1CNC(Cc1cccs1)c1nc(C)c(C)s1.Cl (stereo not drawn),6.532
6,CC(C)c1cc(NCC(O)c2ccncc2)n2nccc2n1 (stereo not drawn),0.8571
7,COc1cc(Oc2ncccc2C(F)(F)F)ccc1CN1CCCC1,53
8,CCc1c(C)[nH]c(C2(N)CCCCC2)nc1=O.Cl,-31.03
9,CNc1cc(CCNC(=O)C2CCCC2)nc(-c2ccccn2)n1,89.44
10,Cc1cnc(C(=O)N2CCN(C(=O)C(C)C)[C@@H]3CS(=O)(=O)C[C@@H]32)cn1,4.224
11,O=C(O)C(F)(F)F.O=C(O)C(F)(F)F.c1cc(COC[C@]23COC[C@H]2CN(CC2CCC2)C3)ccn1,-30
12,O=C(NCc1csc(Br)c1)c1ccncc1,14.96
13,O=S(=O)(C/C=C/c1ccccc1)Cc1nc(C2CC2)no1,19.84
14,CCN1CC2(CC1=O)CN(Cc1ccsc1)CCN(C(=O)C(C)C)C2.O=C(O)C(F)(F)F (stereo not drawn),-8.211
15,O=C(NCCc1c[nH]c2ccc(F)cc12)C1(n2cnnn2)CCCCC1,102.2
16,CS(=O)(=O)CCn1ccc(NC(=O)Cc2ccccc2Cl)n1,-16.05
17,COCCn1cncc1CN1CCCC(C(=O)Cc2ccccc2)C1 (stereo not drawn),2.668
18,CNc1oc(-c2ccc(OC)c(S(=O)(=O)N(C)C)c2)nc1C#N,4.952
19,CCCC(O)CN1CCC(=O)N(CCOC)Cc2ccccc21 (stereo not drawn),30.93
20,COc1ccc(C)cc1CN1CCCC1c1noc(C2CC2)n1 (stereo not drawn),82.36
21,COc1ccccc1N1CCN(C(=O)Cn2nccc2C)CC1(C)C,90.85
